From PubChem BioAssay AID624330 (Southern Research Specialized Biocontainment Screening …, 2012)
About 2,100 (0.62%) of roughly 340,000 compounds were called active.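 Rule for the calls: active = first-screen hits whose inhibition reached a set limit at any dose in the follow-up dose series; inconclusive = inhibition above the set first-screen limit but never retested; inactive = the rest.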 A selection follows. Results with a measured potency or affinity are listed apart.

Each molecule was assayed against Rac GTPase-activating protein 1 (Homo sapiens) (UniProt Q9H0H5) (assay: blockers of MgcRacGAP-driven Rac1 GTP hydrolysis – biochemical, ADP Hunter fluorescence, primary and confirmatory, confirmation (AID 624330;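 note: fluorescence reports GDP produced by GAP-driven GTP hydrolysis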)). Details: MgcRacGAP-stimulated Rac1 GTP hydrolysis, at 30 µM, stronger effect = higher value, GST-tagged Rac1 F28L mutant substrate.
Chain of Rac GTPase-activating protein 1 (Homo sapiens) (Q9H0H5 whole entry, looked up): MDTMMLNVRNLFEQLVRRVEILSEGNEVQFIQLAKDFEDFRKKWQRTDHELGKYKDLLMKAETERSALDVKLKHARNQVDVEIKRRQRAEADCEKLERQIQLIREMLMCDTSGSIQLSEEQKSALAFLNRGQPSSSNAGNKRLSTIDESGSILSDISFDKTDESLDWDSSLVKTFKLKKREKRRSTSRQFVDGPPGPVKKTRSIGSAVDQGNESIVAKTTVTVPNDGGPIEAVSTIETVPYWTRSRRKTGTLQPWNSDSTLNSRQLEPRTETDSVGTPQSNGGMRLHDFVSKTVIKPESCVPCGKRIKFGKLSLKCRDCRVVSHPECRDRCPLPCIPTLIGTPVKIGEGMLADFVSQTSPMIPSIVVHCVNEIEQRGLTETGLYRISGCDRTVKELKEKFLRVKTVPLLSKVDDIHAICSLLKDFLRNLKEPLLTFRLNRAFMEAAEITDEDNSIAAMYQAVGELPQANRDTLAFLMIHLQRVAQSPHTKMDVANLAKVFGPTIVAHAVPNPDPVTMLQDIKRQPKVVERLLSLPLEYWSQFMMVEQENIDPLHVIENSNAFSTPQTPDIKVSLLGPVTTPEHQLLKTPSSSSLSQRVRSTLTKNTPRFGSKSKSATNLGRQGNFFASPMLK

inhibition, inactive:
CN(Cc1ccc(N(C)C)cc1)C(=O)c1cc2ccccc2o1 2.93%
C#CCOCCOCCOCCNc1nc(N2CCN(C(=O)Cn3cc(CCO)nn3)CC2)nc(N2CCN(C(=O)[C@H]([C@@H](C)CC)n3cc(CCCN=C(N)N)nn3)CC2)n1 -0.25%
O=C(Cc1ccc([N+](=O)[O-])cc1)Nc1cccc(C(=O)N2CCCCC2)c1 6.71%
N/C(COc1ccc(Cl)cc1Cl)=N\O 7.42%
C[C@@H](NC(=O)C[C@@H]1C[C@@H]2c3cc(NS(=O)(=O)c4ccc(F)cc4)ccc3O[C@@H]2[C@@H](CO)O1)c1ccccc1 14.8%
CCN1/C(=C2/SC(=S)N(C)C2=O)C=Cc2cc(C)ccc21 1.56%
CCN1/C(=C2\C(=O)N(C)C(=S)N2C)C=Cc2cc(C)ccc21 30.1%
CC(C)CNC(=S)NC1CC2CCCC(C1)N2Cc1cccs1 (centres undefined) -4.03%
CCOC(=O)Nc1cc(NC(=O)OCC)c(C)nc1C 9.52%
CC(=O)c1ccc(Nc2ncnc3c2oc2ccccc23)cc1 5.82%
Cc1ccc(Nc2ncnc3c2oc2ccccc23)cc1 11.9%
CCc1nc(Nc2ccncc2)c2oc3ccccc3c2n1 9.44%
CCc1nc(SCC(=O)N2CCN(c3ccccc3)CC2)c2oc3ccccc3c2n1 18.4%
CCc1nc(Nc2ccccc2)c2oc3ccccc3c2n1 7.79%
c1ccc(Nc2ncnc3c2oc2ccccc23)cc1 13%
CCc1nc(Nc2ccc(F)cc2)c2oc3ccccc3c2n1 10.5%
c1ccc2c(c1)oc1c(Nc3ccc(CN4CCOCC4)cc3)ncnc12 14.1%
COc1ccc(NC(=O)Nc2nnc(CC(=O)NCc3ccccc3)s2)cc1 -13.3%
COc1cc(C(=O)N2CCN(c3ccc([N+](=O)[O-])cc3)CC2)ccc1OCc1c(C)noc1C 12.9%
COc1cc(NC(=O)Cn2cnc(S(=O)(=O)N3CCCCC3)c2)cc(OC)c1OC 1.97%
O=C(NCc1ccccc1)c1cc(=O)c2ccccc2o1 3.22%
CSC[C@H]1CN(Cc2ccccc2)C(=O)[C@@H]1CC(=O)Nc1ccc(Br)cc1 11%
COCCCn1c(SCC(=O)NC(C)(C)C)nnc1-c1cccs1 9.91%
O=C(N/N=C/c1ccc(C(F)(F)F)cc1)c1ccncc1 5.6%
Fc1ccc(Nc2ncnc3ccccc23)cc1 9.64%
Cc1ccc(Nc2ncnc3ccccc23)cc1 12.6%
COc1ccc(-c2nsc(SCC(=O)NCC3CCCO3)n2)cc1 (centres undefined) 5.33%
O=C1C2C3C=CC(CC3)C2C(=O)N1c1ccc([N+](=O)[O-])cc1 (centres undefined) 12.6%
COc1ccnc(NCc2cccc(C(F)(F)F)c2)c1C#N -0.963%
COc1cccc(Cn2nc(C(=O)O)c3ccccc3c2=O)c1 0.46%
CCn1c2ccccc2c2cc(NC(=O)c3ccc([N+](=O)[O-])cc3)ccc21 8.32%
Cn1ccc(=O)c2cc([N+](=O)[O-])ccc21 9.86%
Cc1csc(SCC(=O)NC2CCC(C)CC2)n1 (centres undefined) -6.91%
O=C(c1ccco1)N1CCN=C1SCc1cccnc1 4.28%
CC(=O)Nc1ccc(NC(=O)C(C)Oc2ccc(Cl)cc2Cl)cc1 (centres undefined) 1.91%
CC(Oc1ccc(Cl)cc1Cl)C(=O)Nc1cccc(O)c1 (centres undefined) 9.91%
NC(=O)c1ccc(NC(=O)COC(=O)c2ccc3c(c2)OCO3)cc1 2.24%
O=C(O)C1CCCCC1C(=O)Nc1ccc(S(=O)(=O)N2CCCC2)cc1 (centres undefined) 6.7%
O=C(COC(=O)c1ccc2c(c1)OCO2)Nc1ccccc1 4.56%
O=C(O)[C@H]1CCCC[C@H]1C(=O)Nc1ccc(S(=O)(=O)N2CCOCC2)cc1 4.65%
CCC(=O)Nc1ccc(NC(=O)c2ccc3c(c2)OCO3)cc1 11.5%
CC(=O)Nc1ccc(C(=O)Nc2ccc(S(=O)(=O)N3CCOCC3)cc2)cc1 -2.26%
CCN(CC)c1ccc(NC(=O)c2ccc3c(c2)OCO3)c(C)c1 24.3%
O=C(Nc1ccc(S(=O)(=O)N2CCOCC2)cc1)c1ccc(S(=O)(=O)N2CCOCC2)cc1 0.49%
CCC[C@@H](CN1CCC[C@H]1CN1C(N)=NC[C@@H]1Cc1ccccc1)N1C[C@@H]([C@H](C)CC)N(CCCC2CCCC2)C1=N 12.3%
COc1ccccc1CNC(=O)COC(=O)Cc1c[nH]c2ccccc12 4.99%
CC1CCCC(C)N1CCCNC(=O)CN1C(=O)c2cccnc2Oc2ccc(Cl)cc21 (centres undefined) 6.32%
CCC(C)N1CCCCC1C(=O)Nc1c(C)cc(C)cc1C (centres undefined) 2.22%
CCc1ccc(NC(=O)CCc2nc3ccccc3[nH]2)cc1 10.8%
COc1ccc(Br)cc1CNc1ccc(S(N)(=O)=O)cc1 0.46%
COc1ccc(Br)cc1CNc1ccccc1 26%
CC(C)n1c(SCC(=O)Nc2nncs2)nnc1C1CC1 4.43%
NC(=O)C[C@H](NC(=O)c1ccc(Cl)cc1)C(=O)OCc1ccccc1 8.75%
COc1cccc(NC(=O)C(=O)c2cn(CC(=O)N3CCCC3)c3ccccc23)c1 10%
CCN=c1scc(-c2ccco2)n1/N=C/c1ccc(O)cc1 13.7%
CCN=c1scc(-c2ccc(F)cc2)n1/N=C/c1ccccn1 9.08%
CCN=c1scc(-c2ccco2)n1/N=C/c1ccc(OC)c(O)c1 28%
CC(C)n1c(-c2ccco2)csc1=Nc1cccnc1 11.3%
C=CCN=c1scc(-c2ccco2)n1/N=C/c1ccc(O)c(O)c1O -25.9%
COc1ccc(O)c(/C=N/n2c(-c3ccco3)csc2=Nc2cccnc2)c1 14.5%
COCCN=c1scc(-c2ccco2)n1/N=C/c1ccc(O)c(O)c1O -21.8%
CN=c1scc(-c2ccccc2F)n1/N=C/c1ccc(O)c(O)c1O -8.6%
CCCCc1ncc(CN2CCC(n3nccc3NC(=O)C(OC)c3ccccc3)CC2)[nH]1 (centres undefined) 8.08%
O=C(CN1CCN(Cc2ccccc2)C1=O)NCc1ccc(Cl)cc1 3.73%
NC(=O)COc1ccc(C(=O)NCC2(N3CCOCC3)CCCCC2)cc1 4.65%
Cc1ccc([C@H]2C[C@@H](O)[C@H](n3cc(COC(=O)c4ccccc4)nn3)CN2Cc2cccs2)cc1 -0.67%
COc1ccccc1NC(=O)c1ccc(NC(=O)COC(=O)c2cncc(Br)c2)cc1 5.46%
CC(C)CC1C(C#N)=C(N)OC2=C1C(=O)CC(c1ccccc1)C2 (centres undefined) -2.75%
COc1ccc(CCn2c(-c3cc([N+](=O)[O-])cc([N+](=O)[O-])c3)nc3nc4ccccc4nc32)cc1 4.41%
CN(Cc1cnccn1)C(=O)C1CCC(=O)N(CCc2ccc(Cl)cc2)C1 (centres undefined) 8.49%
COC(=O)c1ccc(OCC(O)CN2CCOCC2)cc1 (centres undefined) -9.81%
COc1ccc(CCNC(=O)N2CCOCC2)cc1 14.2%
CN1CCN(NC(=O)NC2CCCCC2)CC1 2.74%
COc1cc(NC(=O)c2cccs2)ccc1NC(=O)Cc1ccccc1 4.97%
N#Cc1cccc(NC(=O)CNc2cccc(S(=O)(=O)N3CCCC3)c2)c1 -1.55%
O=C(Nc1cccc(S(=O)(=O)N2CCOCC2)c1)c1c2c(nc3ccccc13)CCC2 11.9%
COC(c1ccccc1)c1nnc(CCC(=O)NCc2ccc3ncccc3c2)o1 (centres undefined) 9.84%
CCCN1CNC(=S)N(c2ccc(C)cc2C)C1 16.6%
CC(C)N(Cc1cc2ccccc2[nH]c1=O)C(=O)C(C)(C)C -1.34%
CCOC(=O)C(Sc1cc(C)nc(N)n1)C(C)=O (centres undefined) 0.9%
CCc1c(C)nc(N)nc1Cl -2.74%
COc1cc2c(cc1OC)C(C)=NCC2 5.87%
COc1cc2c(cc1OC)C(c1ccccc1)=NCC2 3.03%
Cc1cc(OCC(=O)OCC(=O)Nc2cc(S(=O)(=O)N3CCOCC3)ccc2Cl)ccc1Cl 2.85%
CCOC(=O)CN1C(=N)N(c2nc(NC(C)C)nc(NC(C)C)n2)CC1=O 7%
CCOC(=O)Cc1csc(NC(=O)CSc2nnnn2-c2ccc(CC)cc2)n1 8.91%
Cc1ccc(NC(=O)CCNC(=O)Nc2ccccc2)cc1S(=O)(=O)N(C)C 2.28%
Cc1ccc(NC(=O)CCNC(=O)c2ccccc2Cl)cc1S(=O)(=O)N(C)C 2.79%
CCN1/C(=N\N)c2cccc3cccc1c23 13.1%
CN1C(=O)N(C)c2cccc3cccc1c23 6.07%
Cc1oc(-c2cccc(F)c2)nc1CN1CCCN(C(=O)c2ccco2)CC1 9.79%
CCCCn1c(N)c(N(Cc2ccccc2OC)C(=O)C(C)Oc2ccc(Cl)cc2)c(=O)[nH]c1=O (centres undefined) 3.24%
Cc1ccc(S(=O)(=O)N(C)Cc2ccc(C(=O)NN=C(CC(C)C)CC(C)C)cc2)cc1 7.07%
CCn1cnc2c(Nc3cccc(Cl)c3)nc(C#N)nc21 12.9%
